Measured values reported in PubChem BioAssay AID485281 (National Center for Advancing Translational Sciences (NCATS), 2010).
About 260 (0.074%) of roughly 350,000 compounds were called active. Roughly 8% stayed inconclusive and do not appear here. Calls come from the whole dose curve; as a rule, active = well fitted inhibition curve with a large enough effect; inconclusive = small, poorly fitted or top-dose-only effect; inactive = no such curve, though single readings can be large or run the other way. The entries come from a sample that favours actives as a whole.

Target: Ferritin light chain (Equus caballus) (UniProt P02791)
Sequence (P02791 2-175 limits assumed): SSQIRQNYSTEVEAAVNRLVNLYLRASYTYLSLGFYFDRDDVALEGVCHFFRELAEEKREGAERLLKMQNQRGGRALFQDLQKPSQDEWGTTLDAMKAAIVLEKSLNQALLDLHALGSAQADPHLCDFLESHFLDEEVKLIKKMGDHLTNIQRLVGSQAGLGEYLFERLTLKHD
Assay: qHTS Assay for Identification of Novel General Anesthetics; note: nearly all actives have a fitted effect of over 20% in size
Conditions: apoferritin/1-aminoanthracene competitive binding, fluorescence; series mostly up to 77.5 µM
Summary of the method: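 Concentration-response curves derived by four-parameter Hill fitting of normalized fluorescence, where compounds displaced 1-AMA from 10 uM horse apoferritin following a brief 10 min room-temperature incubation; propofol titration acted as positive control.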
Potency is the fitted concentration of half-maximal effect.

Potency, inactive:
CCCn1c2ccccc2c2cnn(CC(=O)N(CC)c3cc(C)ccc3C)c(=O)c21, Cc1ccc(C)c(NC(=O)CSC2=Nc3ccccc3N=C(c3ccc(F)cc3)C2)c1, COc1ccc2ncc3c(-c4ccc(C)c(C)c4)nn(CC(=O)NC4CCCC4)c3c2c1, CCOc1ccc(C(=O)Nc2ccc3nc4c(c(Nc5ccccc5OC)c3c2)CCCC4)cc1, O=C(CCC(=O)N1CC2CCCN2c2ccccc21)NCc1ccccc1Cl (centres undefined), CCOc1ccc(-c2cc(C)n3nc(C(=O)Nc4ccc(C)c(C)c4)cc3n2)cc1, CCc1ccc(NC(=O)C2CCCN2S(=O)(=O)c2ccc3nc(-c4ccccc4)[nH]c3c2)cc1 (centres undefined), COc1ccc(CNC(=O)Cc2coc3ccc(C(C)C)cc23)cc1, CC1Cc2ccccc2N1C(=O)CSc1nc2ccccc2o1 (centres undefined), Cc1cc(O)c(C(c2ccccc2)N2CCN(c3ccccc3F)CC2)c(=O)n1Cc1ccco1 (centres undefined), COc1ccc(CNC(=O)CCc2c(C)nn(-c3ccc(N4CCCC4)nn3)c2C)cc1, COc1ccc(Br)cc1C1CC(=O)Nc2c1c(C)nn2-c1nc(C)cc(C)n1 (centres undefined), CCOc1ccc(C(NC(=O)c2cc(OC)c(OC)c(OC)c2)c2cc(Cl)c3cccnc3c2O)cc1 (centres undefined), Cn1cc(S(=O)(=O)N2CCCCCC2)cc1C(=O)N1CCN(c2ccc(F)cc2)CC1, CCOc1ccc(N(CC)S(=O)(=O)N2CCCC(C(=O)NCc3ccc(SC)cc3)C2)cc1 (centres undefined), COc1ccc(C2Sc3ccccc3NC3=C2C(=O)c2ccccc23)c(OC)c1OC (centres undefined), CCc1ccccc1OCCSc1nc(-c2cccs2)nc2cc(=O)[nH]n12, COC(=O)CSc1ccc2nnc(CCNS(=O)(=O)c3ccc(C)cc3)n2n1, COc1ccc(N(CC(=O)NCCc2ccc(Cl)cc2)S(=O)(=O)c2c(C)nn(C)c2C)cc1, O=c1cc2nc(-c3ccccc3)nc(SCCOc3ccc(Cl)cc3)n2[nH]1, CCN(CC)c1ccc(NS(=O)(=O)c2cc(-c3cc(C)no3)ccc2C)c(C)c1, O=C(O)c1c(CNCc2cccc(F)c2)c2ccccc2n1Cc1ccccc1, O=C(NCc1ccccc1)C(=O)NCC(c1ccco1)S(=O)(=O)c1ccc(Cl)cc1 (centres undefined), Cc1ccc(NC(=O)CSc2nc3c([nH]c4ccccc43)c(=O)n2-c2ccccc2)c(C)c1, O=C(CCc1nc(CN2CCN(S(=O)(=O)c3ccc(Cl)cc3)CC2)no1)N1CCCCC1, CCOc1cc(C2c3c(-c4ccc(Br)cc4)n[nH]c3C(=O)N2c2ccc(Cl)cc2)ccc1O (centres undefined), O=C(Cn1nc(C(F)(F)F)c2c1CCCC2)Nc1ccc(Cl)cc1, Cc1nccn1CCCNC(=O)CC1C(=O)NCCN1Cc1ccc(Cl)c(F)c1 (centres undefined), Cc1cccc(N2CCN(C3=C(c4ccccc4)C(=O)c4ccccc43)CC2)c1C, CCOc1cc(C(=O)Nc2nnc3n2CCS3)cc(OCC)c1OCC, COc1ccc(C(=O)Nc2ccc(-n3nncc3-c3ccccc3)cc2)cc1OC, COc1ccc(CCn2cc3c(c2-c2ccc(Br)cc2)c(=O)n(C)c(=O)n3C)cc1OC, CC(=O)c1cccc(NC(=O)c2nc(-c3ccccc3)n(-c3cccc(C)c3)n2)c1, Cc1ccc(NC(=O)c2ccc3[nH]c(C)cc(=O)c3c2)c(C)c1, O=C(CSc1nccn1C1CCCC1)Nc1cc(C(F)(F)F)ccc1Cl, Nc1nc(SC23CC4CC(CC(C4)C2)C3)ns1, Cc1cc(C(=O)Nc2cccc(C(F)(F)F)c2)c2c(C)nn(-c3cccc(F)c3)c2n1, CCOCCCn1c(SCC(=O)Nc2ccc(CC)cc2)nc2ccccc2c1=O, O=C(Cn1cc(SCc2cccc(Cl)c2)c2ccccc21)N1CCCCC1, COc1ccc(OC)c(CCNC(=O)CCCn2c(=O)c3cccn3c3cccnc32)c1, CNC(=O)c1ccc(-c2nc(CN3CCc4ccccc43)c(C)o2)cc1, CCCn1c2ccccc2c2cnn(CC(=O)NCC3CCN(Cc4ccc(C)cc4)CC3)c(=O)c21, CN1C(=O)c2ccccc2Sc2ccc(NC(=O)Cc3ccc(Cl)cc3)cc21, Cc1cccc(OCC(=O)Nc2ccccc2F)c1, CC(C)c1ccc(OCC(=O)N(Cc2ccc(N(C)C)cc2)C2CCS(=O)(=O)C2)cc1 (centres undefined), Cc1ccccc1C(=O)N(Cc1ccc(N(C)C)cc1)CC1CCCO1 (centres undefined), Cc1ccc2nc(-c3ccc(C)c(NC(=O)Cc4ccccc4)c3)oc2c1, COc1ccc(CCNC(=O)c2ccc3c(c2)nc(C)n3-c2ccc(Br)cc2)cc1OC, COc1ccc(N2CCN(c3nc(-c4ccccc4F)nc4ccccc34)CC2)cc1, COc1ccc(-c2noc(CSc3nc4ccc(C)cc4[nH]3)n2)cc1, CCOc1ccc(OCC)c(NC(=O)CN(c2ccc(C)cc2)S(=O)(=O)c2c(C)n[nH]c2C)c1, COc1cc(OC)c(OC)cc1/C=C/c1nc2ccccc2c(=O)n1-c1ccc(Br)c(C)c1, O=C(Nc1ccc(NC(=O)c2cccs2)cc1)c1ccc2ccccc2c1, O=c1cc(-c2ccccc2)n2c(SCc3ccccc3)nnc2[nH]1, Cc1ccc(SCC(=O)Nc2ccc3oc(-c4ccccc4F)nc3c2)cc1, COc1ccc(CCN2C(=O)N(c3cccc(OC)c3)C(=O)C2CC(=O)Nc2ccccc2)cc1 (centres undefined), Cc1ccc(F)c(NC(=O)CCOc2ccccc2C)c1, Cc1c(Cl)cccc1NC(=O)Cn1cc(C(=O)c2cccs2)c2ccccc21, O=C(CC1C(=O)NCCN1Cc1ccc(-c2ccccc2)cc1)NCC1CCOCC1 (centres undefined), Cc1ccc2oc3c(c(=O)c2c1)C(c1ccc([N+](=O)[O-])cc1)N(CCCN1CCOCC1)C3=O (centres undefined), CCc1ccc(NC(=O)c2sc3nc4c(cc3c2N)CN(CC)CC4)cc1, Nc1ccc(C(=O)OCC(=O)NC2CCS(=O)(=O)C2)cc1[N+](=O)[O-] (centres undefined), O=C(c1ccc(Br)cc1)N(Cc1cccs1)c1ccc(F)cc1, CCC(=O)N1CCc2cc(S(=O)(=O)NC(Cc3ccccc3)C(=O)NCc3ccccc3)ccc21 (centres undefined), COc1ccc(-c2onc(C)c2C)cc1S(=O)(=O)NCCc1ccccc1, COc1ccc(CNC(=O)CSCc2nc(-c3ccccc3F)oc2C)cc1, COc1ccccc1CNC(=O)CCn1c(=O)c2ccccc2n(CC(=O)Nc2cccc(Cl)c2)c1=O, Cc1ccc(C(=O)Nc2ccc(OCc3cc(=O)n4c5c(sc4n3)CCCC5)cc2)cc1, Cc1ccc(Cl)cc1NC(=O)C(C)n1nnc2sc(-c3ccccc3)cc2c1=O (centres undefined), O=C(CCc1nc(CN2CCN(S(=O)(=O)c3ccc(Br)cc3)CC2)no1)N1CCCCC1, CC(C)S(=O)(=O)c1oc(-c2ccc(F)cc2)nc1S(=O)(=O)c1ccc(F)cc1, O=C(NCC12CC3CC(CC(C3)C1)C2)c1cc2nc(-c3ccccc3)cc(C(F)(F)F)n2n1, CCc1cnc2c(c1SCC(=O)c1ccccc1)c(=O)n(C)c(=O)n2C, O=C(c1cnn(-c2ccc(F)cc2)c1-n1cccc1)N1CCN(c2ccc(F)cc2)CC1, COc1cc(OC)c(C(=O)N2CCCC2)cc1OC, O=C(CN1c2ccccc2S(=O)(=O)c2ccccc21)Nc1cccc(C(F)(F)F)c1, COc1cc2c(cc1OC)C(COc1ccc(F)cc1)N(C(=O)c1ccccc1F)CC2 (centres undefined), CCn1c(C)c(C)c2cc(C(=O)NCCc3cc(OC)ccc3OC)ccc21, CCN(CC)c1ccc(NC(=O)CN2CCN(CC(=O)Nc3ccc(Cl)cc3)CC2)cc1, CCOc1ccc(N(C)S(=O)(=O)c2cc(-c3cnc(C)o3)ccc2OC)cc1, COC(=O)c1cc(OCC(=O)NC2CCCc3ccccc32)cc(C(=O)OC)c1 (centres undefined), O=C(Nc1ccccc1F)C(c1ccccc1)N1Cc2ccccc2C1=O (centres undefined), CC(=O)N1CCc2cc(S(=O)(=O)NC(Cc3ccccc3)C(=O)NCc3ccc(C)cc3)ccc21 (centres undefined), O=C(Nc1ccc(Br)cc1)c1ccc(Br)c(S(=O)(=O)NCc2ccccc2)c1, COc1ccc(CC(=O)NCCc2sc3nc(-c4ccc(OC)cc4)nn3c2C)cc1, Cc1ccc(-c2cc(N)n(Cc3cccc(Cl)c3)n2)cc1, Cc1c(Cl)cccc1-c1ccc(CNCCCSc2nnnn2C)o1, CC(C)(C)OC(=O)N1CCC(c2c(C(=O)NCCc3ccsc3)cnn2-c2ccc(F)cc2F)CC1, CC(C)c1ccc(NC(=O)C2CCN(c3nc(-c4ccc(C(C)C)cc4)no3)CC2)cc1, Cc1cc(C)cc(-n2ccnc2SCC(=O)Nc2nc3ccccc3s2)c1, CC(C)(C)OC(=O)NCCCCCC(=O)N/N=C/c1coc2ccccc2c1=O, CCOc1cccc2c1N[C@@H](c1ccc(C(=O)O)cc1)[C@H]1CC=C[C@@H]21, COc1ccc(CCNC(=O)CCCCn2c(=O)c3ccccc3n(Cc3ccccc3C)c2=O)cc1OC

Potency, active:
Nc1nonc1C(=O)NCCc1ccccc1 17.8 µM, Nc1ccc(C(=O)OCC(=O)NC2CCCc3ccccc32)cc1[N+](=O)[O-] (centres undefined) 20 µM, CCCOc1ccc(C2c3c(oc4cc(C)c(C)cc4c3=O)C(=O)N2CCCN2CCOCC2)cc1 (centres undefined) 35.5 µM, O=[N+]([O-])c1ccccc1NCc1ccc(Cl)cc1 8.91 µM, Cc1c(Br)cc(C(=O)N2CCCCCC2)c(C)c1C 10 µM, c1cnc(NC2C3CC4CC(C3)CC2C4)nc1 (centres undefined) 5.62 µM
